The list is not random: actives were taken first. Their share in the collection is about 1.6%.
KCNQ2 enhance: enhances the rat KCNQ2 potassium channel; O88943; CHO-K1 KCNQ2, FluxOR thallium flux fluorescence; active compounds read high; B-score at 10 µM; hit rate 0.54% among 310,000;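 active = fluorescence ratio B-score at least 3 SD of library B-scores, with initial fluorescence B-score within 3 of them, cut at about 5.3 in these data; same plate scores as AID 2156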;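 also: B-score of peak minus minimum over baseline fluorescence ratio after K+ and Tl+ stimulus; positive B-score means potentiation of KCNQ2 with more thallium influx and brighter signal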
KCNQ2 block: inhibitors of rat KCNQ2 potassium channel. O88943. CHO-K1 KCNQ2, FluxOR thallium flux, 20 min; active compounds read low. B-score at 10 µM. hit rate 1.1% among 310,000;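 active = fluorescence ratio B-score at most minus 3 library SDs, with starting brightness B-score within 2 library SDs, cut at about -5.5 in these data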
* hit, by the source's call; i = inactive; x = no result shown.

SMILES	KCNQ2 enhance	KCNQ2 block
Cc1ccc(S(=O)(=O)c2c(C)nn(C(C)(C)C)c2OC(=O)C(C)C)cc1	x	i
COc1ccc(CNC(=O)COC(=O)CN2C(=O)COc3ccccc32)cc1	0.93	i
CCN(c1ccc(OC)cc1)S(=O)(=O)N1CCCC(C(=O)NCc2cccc(C)c2)C1 (centres undefined)	-6.4	-6.4*
CCN(Cc1ccccc1)C(c1ccc(Cl)cc1)c1nnnn1C(C)(C)C (centres undefined)	x	i
CCOC(=O)C1=NN(C(=O)Cc2ccccc2)C(O)(c2ccc(Cl)cc2)C1 (centres undefined)	x	i
CCN(CC)C(=O)Oc1cc(COC)nc(-c2ccccc2)n1	x	i
Cn1c(O)c(N=Nc2ccccc2)c2ccccc21	0.09	i
CCN(CC1CCCN(CCc2cccc(F)c2)C1)C(=O)c1cc2ccccc2o1 (centres undefined)	x	i
CC1=C(C(=O)OCc2ccccc2)C(c2cccnc2)n2nnnc2N1 (centres undefined)	0.16	i
Cc1cc(C)c(S(C)(=O)=O)c(Oc2cccc(Cl)c2)n1	x	i
COc1cc(C(=O)O/N=C2\C=CC(=O)C(C)=C2)cc(OC)c1OC	x	i
CCCCCCCCN1[C@@H](CC(=O)OC)c2cc(F)ccc2S1(=O)=O	-6	-6*
Cc1ccc(NC(=S)NCCc2ccccc2)c(C)c1	x	i
Fc1ccc(-c2csc(=S)[nH]2)cc1	11*	i
CN1CCC(OC(=O)COc2ccc(Br)cc2)CC1	0.44	i
CCn1cnc2cc(NCc3nc4ccccc4n3C)ccc21	x	i
COc1ccc(NC(=O)Cn2c(C)cc(=O)c3ccccc32)cc1	0.15	i
CCOC(=O)C1=C(c2ccccc2)NC(SCC(=O)Nc2cccc(C)c2)=C(C#N)C1c1ccco1 (centres undefined)	0.16	i
CN1CCN(S(=O)(=O)c2cccc(C(=O)Nc3ccccc3N3CCCCC3)c2)CC1	-6	-6*
CC1CCCN(CCCNC(=O)c2ccc3c(c2)N(Cc2ccc(F)cc2)C(=O)c2ccccc2S3=O)C1 (centres undefined)	x	i
COc1cc(N/N=C(\C)c2ccc(O)c(C)c2)nc(-c2ccccc2)n1	x	i
CCCN(C(=O)COC(=O)Cn1c(=O)oc2ccccc21)c1c(N)n(Cc2ccccc2)c(=O)[nH]c1=O	1.5	i
Cc1nc(SCC(=O)c2ccc(F)cc2)c([N+](=O)[O-])[nH]1	2.1	i
Cc1ccc2c(c1)-c1c(cnn1CC(=O)N1CCCN(Cc3ccccc3F)C1)CO2	-8.2	-8.2*
Cc1ccc2c(c1)C1CN(C)CCC1N2CC(=O)N(C)c1ccccc1 (centres undefined)	5.6*	i
SMILES	KCNQ2 enhance	KCNQ2 block
COc1ccc(-c2cnc(SCC(=O)Nc3nc(C(C)(C)C)cs3)n2Cc2ccco2)cc1	-8.3	-8.3*
CN(C(=O)c1ccc(OC2CCN(Cc3ccccn3)CC2)cc1)C1CCCCC1	0.7	i
CCc1nc2ccccc2c(C(=O)OCC(=O)NCc2ccc3c(c2)OCO3)c1C	-5.8	-5.8*
CC(C)C[C@@H](CC#N)N1CCN(CCc2ccccc2)CCC1=O	0.22	i
O=C1C2C(c3ccccc3)CC=CC2[C@H](c2ccc(C(F)(F)F)cc2)N1Cc1ccccc1 (some centres undefined)	-7.8	-7.8*
COc1ccc(CNC(=O)CN(C(=O)c2csnn2)c2cccc3c2CCCC3)cc1	0.61	i
COc1ccc(Sc2nc(-c3ccccn3)ncc2OC)cc1	0.09	i
Cc1cccc(N2CCN(C(=O)C3(S(=O)(=O)c4ccc(Cl)cc4)CC3)CC2)c1C	-6.2	-6.2*
CCOC(=O)c1c(-n2c(C)cc(C=O)c2C)sc2c1CCCC2	-6.1	-6.1*
COC(=O)c1ccccc1NC(=O)c1ccc(Cn2cc(Cl)cn2)o1	x	i
COC(=O)/C(=C\c1ccc2c(c1)c1ccccc1n2C)NC(=O)c1ccccc1	-7.6	-7.6*
OC(CNCc1ccccc1F)(c1ccc(F)cc1)c1ccc(F)cc1	x	i
Cc1cc(Nc2cccc(Cl)c2)nc(N2CCOCC2)n1	x	i
NC(N)=N/N=C/c1ccc(OCc2ccccc2)c(OCc2ccccc2)c1	x	i
O=[N+]([O-])c1ccc2nc(SCc3ccccc3Cl)sc2c1	-9.9	-9.9*
CCCCCCCCN1[C@@H](CC(=O)OCC)c2cc(F)ccc2S1(=O)=O	x	i
COc1ccc(CN(CCN(C)C)Cc2ccccc2)c(OC)c1	1.4	i
Cc1cc(C)c2sc(N(CCCN(C)C)C(=O)c3ccc(S(=O)(=O)N4CCc5ccccc5C4)cc3)nc2c1	x	i
CCc1nc(Nc2ccccc2)c2oc3ccccc3c2n1	x	i
CC[C@@H]1CC=C[C@H]2[C@H]1C(=O)N(Cc1ccccc1)[C@H]2c1ccc2ccccc2c1	-5.7	-5.7*
COc1ccc(NC(=O)CNC(=O)c2nn(-c3ccc(OC)c(Cl)c3)c(=O)c3ccccc23)c(OC)c1	0.3	i
CN1CCN(Cc2cccc(Oc3ccccc3)c2)CC1	0.44	i
COc1ccccc1NS(=O)(=O)c1ccc(-c2cnc(C3CC3)o2)cc1	x	i
CC1SCC(NC(=O)c2ccc(Cl)cc2)CS1 (centres undefined)	x	i
CC(=O)N1c2ccc(S(=O)(=O)N3CCCC(C(=O)NCc4ccccc4Cl)C3)cc2CC1C (centres undefined)	-6.2	-6.2*
SMILES	KCNQ2 enhance	KCNQ2 block
CC(=O)NNC(=O)c1[nH]c2ccc(Br)cc2c1-c1ccccc1	3.3	i
O=C(/C=C/c1cn(-c2ccccc2)nc1-c1cccc(Cl)c1)N1CCN(c2ccccn2)CC1	-5.7	-5.7*
COCc1cc(C)nc(SC)c1C#N	0.15	i
CCOC(=O)c1oc2ccccc2c1NC(=O)c1ccc(Cl)s1	-7.6	-7.6*
Cc1ccc(C(=O)N2CCN(c3ccc(NC(=S)NC(=O)c4cccs4)cc3)CC2)cc1	x	i
O=C(Nc1cccc(S(=O)(=O)N2CCCCC2)c1)c1ccc([N+](=O)[O-])o1	8.5*	i
O=C(CCCc1ccccc1)N1CCN(C2CCCCC2)CC1	1.9	i
Brc1ccc(NCc2cccc3ccccc23)nc1	-6	-6*
C/C(CC(=O)Nc1cccc(Cl)c1)=N\NC(=O)Cc1ccc(Cl)cc1	1.3	i
COc1ccc(-c2cc(C(=O)NCC(c3ccccc3)N(C)C)c3ccccc3n2)cc1OC (centres undefined)	x	i
CC(C)(C)c1cc(Cl)ccc1OCCn1ccnc1	0.35	i
O=C(Nc1ccc(Cl)cc1)Nc1ccc(N2CCOCC2)cc1	x	i
CCOC(=O)/C(=C\Nc1ccccc1C(F)(F)F)Sc1ncc(C(F)(F)F)cc1Cl	x	i
COC(=O)C1=C(C)N(Cc2ccccc2)C(=O)/C1=C\c1ccco1	-5.7	-5.7*
O=C(c1cccs1)N1CCN(Cc2cccnc2)CC1	0.51	i
CCC1(C)Cc2ccccc2-c2c1c(=O)n(Cc1ccccc1)c1nnnn21 (centres undefined)	-6.2	-6.2*
COc1ccccc1NC(=O)CCN1C(=O)C2C3CCC(C3)C2C1=O (centres undefined)	1.4	i
O=C(COC(=O)c1cccc(Br)c1)NCCc1ccccc1	-5.7	-5.7*
CC(C)Cn1c(-c2ccco2)csc1=Nc1cccnc1	-6.3	-6.3*
O=C(Cc1ccccc1)Nn1c(-c2ccccc2F)nc2ccccc2c1=O	9.4*	i
O=C(C[n+]1ccccc1)Nc1cc(C(F)(F)F)ccc1Cl	0.47	i
CN1CCN(S(=O)(=O)c2cccc(C(=O)Nc3ccccc3N3CCOCC3)c2)CC1	0.44	i
Cc1ccc(-c2nnc(N3CCCCC3)c3ccccc23)cc1S(=O)(=O)N(C)C	0.04	i
Oc1oc(-c2ccccc2)nc1/C=N/c1nccs1	1.8	i
Cc1nn(Cc2ccc(Cl)cc2)c2sc(C(=O)O)cc12	1.5	i

High-throughput results (PubChem)
